# Several values for one entry are separate records, joined by “and”; a condition that tells them apart may be missing. Equal entries are not always repeated. Screen size: about 220,000 compounds; about 16,000 (7.3%) were called active. About 25% were inconclusive and are not listed. Calls follow the shape of the dose curve; as a rule, active = well fitted inhibition curve with a large enough effect (not every such curve was filed as active); inconclusive = small, poorly fitted or top-dose-only effect, or another doubt; inactive = no such curve, though single readings can be large or run the other way. The full list was thinned out, with actives kept by preference. More than one record can exist for a structure, and the calls need not agree.
# Biological target: Aldehyde dehydrogenase 1A1 (Homo sapiens) (UniProt P00352)
# Sequence (P00352 whole entry, looked up): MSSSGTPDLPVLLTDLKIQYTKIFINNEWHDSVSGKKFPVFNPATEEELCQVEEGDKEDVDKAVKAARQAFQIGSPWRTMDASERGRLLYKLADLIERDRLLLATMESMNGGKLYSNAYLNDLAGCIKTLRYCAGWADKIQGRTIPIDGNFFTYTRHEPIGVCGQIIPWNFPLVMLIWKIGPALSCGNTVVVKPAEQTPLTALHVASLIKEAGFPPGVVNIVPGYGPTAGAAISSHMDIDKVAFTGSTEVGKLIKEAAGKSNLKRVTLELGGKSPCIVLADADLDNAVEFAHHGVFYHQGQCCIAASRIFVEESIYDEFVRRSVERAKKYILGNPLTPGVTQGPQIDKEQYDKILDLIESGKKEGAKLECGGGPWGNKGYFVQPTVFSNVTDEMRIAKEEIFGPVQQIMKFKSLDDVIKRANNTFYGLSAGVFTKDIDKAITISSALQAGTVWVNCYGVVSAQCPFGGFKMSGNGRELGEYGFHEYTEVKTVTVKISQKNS
# Assay: qHTS Assay for Inhibitors of Aldehyde Dehydrogenase 1 (ALDH1A1);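 as to activity, negative = inhibition: plate controls were no enzyme wells and a reference inhibitor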
# Details: Purified ALDH1A1, NADH fluorescence, propionaldehyde substrate; series mostly up to 75.3 µM; activity, negative = inhibition: at the top concentration
# Potency is read from the fitted curve at half-maximal effect.
Compound,Potency,"activity, negative = inhibition"
NCC[Se][Se]CCN,3.55 µM (active),–
CC(C)CC(C)Nc1ccc(Nc2ccccc2)cc1 (stereo unspecified),14.1 µM (active),–
Cc1ccc(-n2c(C)cc(/C=C3\C(=O)NC(=O)N(C)C3=O)c2C)cc1C,17.8 µM (active),–
O=c1[nH]c(=O)n(-c2ccccc2)c(O)c1C=NC12CN3CN(CN(C3)C1)C2,–,4.54% (inactive)
Clc1ccc2nc3c(c(-c4ccccc4)c2c1)CNCC3,–,11.2% (inactive)
c1csc(CN2CC3(CCNCC3)C2)n1,–,0.181% (inactive)
O=c1c2ccccc2nc(-c2ccccc2)n1-c1ccccn1,–,-7.99% (inactive)
C=CCN1CCC2(C)c3cc(O)ccc3CC1[C@@H]2C (stereo partly specified),–,0.265% (inactive)
CCC1(c2ccccc2)C(=O)NC(=O)N(C)C1=O (stereo unspecified),–,-2.03% (inactive)
O=C(Nc1cccc(OC(=O)N2CCCCC2)c1)N1CCOCC1,–,0.604% (inactive)
Cc1ccc(N(C)C(=O)Oc2cccc3ccc(C)nc23)cc1,–,6.33% (inactive)
CCCCCCCCc1[se]c2ccccc2c1Br,–,-6.52% (inactive)
COc1ccc(-c2nn(CCC#N)cc2C(=O)O)cc1,–,12.9% (inactive)
CC(=O)NBr,–,5.46% (inactive)
C=CCN(CC=C)C(=O)Nc1ccc(OCC)cc1,–,2.89% (inactive)
Cc1cccc(-n2c(O)c(/C=N/N3CCOCC3)c(=O)[nH]c2=S)c1,–,0.025% (inactive)
Cc1cccc2c(CCN)c[nH]c12,–,1.85% (inactive)
CCN(CC)CCn1ncc2c(N)ncnc21,–,1.51% [at 13.5 µM] (inactive)
CSC1=NP(=S)(SC)N(C)c2nc3n(c21)CCC3 (stereo unspecified),–,-5.63% (inactive)
CNC(=S)N/N=C1\C2CN3CCN(C2)CC1(c1ccccc1)C3,–,-2.12% (inactive)
CC(=O)O[C@H]1CC[C@@]2(C)[C@@H](CC[C@H]3[C@H]2CC(=O)[C@]2(C)[C@@H]3C[C@@H](N3CC3)[C@H]2C(C)=O)C1,–,6.14% [at 13.5 µM] (inactive)
CCCCC#N,–,3.32% (inactive)
Cc1ccccc1N1C(=O)NC(=O)/C(=C\c2cc(C)n(C)c2C)C1=O,–,-4.17% (inactive)
O=C(CN1CCCCC1)Nc1ccc(Br)cc1C(=O)c1ccccc1Cl,–,-1.86% (inactive)
COc1ccc2c3c1OC1CC(O)C=C[C@@]31CCN(C)C2 (stereo partly specified),–,-2.76% (inactive)
NCCc1ccc(S(=O)(=O)F)cc1,–,4.17% (inactive)

Compound,Potency,"activity, negative = inhibition"
O=C(Nc1cccc2ccccc12)N1CCC2(CC1)OCCO2,–,-5.72% (inactive)
C=CCN1C(=O)C2(C(C(=O)OCC)=C(N)Oc3c2c(=O)oc2ccccc32)c2ccccc21 (stereo unspecified),0.398 µM (active),–
COC1CC(OC2CC[C@@]3(C=O)C4CC[C@]5(C)C(C6=CC(=O)OC6)CC[C@@]5(O)C4CC[C@]3(O)C2)OC(C)C1O (stereo partly specified),–,9.5% (inactive)
c1cncc(CNCCc2c[nH]c3ccccc23)c1,–,-3.63% (inactive)
CCN(CC)C(=O)c1ccc(NC(=O)c2cc(-n3cnnc3)ccc2Cl)cc1,25.1 µM (active),–
O=NO,inactive and 11.2 µM (active),–
CC(C)c1ccc(O)c(CN2CCN(c3ccccc3)CC2)c1,2 µM (active),–
O=C(OCC(=O)c1cccs1)C1=COCCO1,14.1 µM (active),–
CCCCCCN=C(CC)c1c(O)n(CCCC)c(=O)[nH]c1=O,–,-12.5% (inactive)
CC(C)n1c(=O)c(C=Nc2ccc(Br)cc2)c(O)n(Cc2ccco2)c1=O,14.1 µM (active),–
CC(C)(O)/C=C\C(=O)[C@](C)(O)[C@H]1[C@H](O)C[C@]2(C)[C@@H]3CC=C4[C@@H](C=C(O)C(=O)C4(C)C)[C@]3(C)C(=O)C[C@@]12C,–,8.67% [at 13.5 µM] (inactive)
CCOP(=O)(OCC)C(NC(=O)c1ccc(C)cc1)C(Cl)(Cl)Cl (stereo unspecified),–,0.637% (inactive)
C[N+]1(C)CCOC(O)(c2ccc(-c3ccc(C4(O)C[N+](C)(C)CCO4)cc3)cc2)C1 (stereo unspecified),inactive and 14.1 µM (active),–
CCCC[N+]1(C)C2CC(OC(=O)C(CO)c3ccccc3)CC1C1OC12 (stereo unspecified),inactive,–
C[C@@]12CC[C@H](O)C[C@@H]1CC[C@@H]1[C@@H]2CC[C@@]2(C)[C@@H](C3=CC(=O)OC3)[C@H](O)C[C@]12O,–,23.8% [at 13.5 µM] (inactive)
OC(CNC1CCCCC1)c1ccccc1 (stereo unspecified),–,13.7% (inactive)
CN(C)C(=O)NC(O)C(Cl)(Cl)Cl (stereo unspecified),–,10.9% (inactive)
CCc1nnc(NS(=O)(=O)c2ccc(N=Cc3c(O)n(-c4ccccc4)c(=O)[nH]c3=O)cc2)s1,–,-1.28% (inactive)
CC(Cc1cccs1)NCc1ccc(Cl)cc1 (stereo unspecified),–,9.87% (inactive)
COc1ccccc1N=Nc1c(O)[nH]c(=S)[nH]c1=O,–,-12% (inactive)
c1ccc2c(c1)[I+]c1ccccc1-2,–,-5.77% (inactive)
CC(C)N(CC#CCC1(O)c2ccccc2-c2ccccc21)C(C)C,–,3.69% (inactive)
CN(C)P(=S)(Nc1ccccc1)C(Cl)(Cl)Cl (stereo unspecified),–,-9.21% (inactive)
Nc1ccc(C(=O)N/N=C2/CN3CCC2CC3)cc1,–,-2.99% (inactive)
NC(=O)Nc1cccc(C(F)(F)F)c1,–,9.13% (inactive)

# — PubChem BioAssay AID1030 (National Center for Advancing Translational Sciences (NCATS), 2008)
